# CRFBP-R2 block – antagonists of CRF-BP/CRF-R2 complex, primary screen, cell-based, HEK293, calcium dye fluorescence, uHTS | CRF-induced calcium fluorescence | inhibition, % at 11.8 µM | hit rate 0.59% among 350,000 | AID 588475, 2011;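 active = inhibition of the ligand-induced calcium signal above about 50% at the single tested concentration, limit read from the data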
# RTF Ca sens inh – cardiac RTF calcium sensitivity inhibitors, primary screen, biochemical, IANBD-TnC fluorescence, EC70 calcium | IANBD-labeled cardiac RTF, Ca2+ fluorescence | inhibition, % at 7.15 µM | hit rate 0.12% among 340,000;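 active = inhibition above the mean inhibition of all tested compounds plus 3 SD, cut at about 17% in these data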;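 also: assay run at fixed EC70 calcium of 1.6 mM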
# CRFR2-BP ag – agonists of CRF-BP/CRF-R2 complex, primary screen, cell-based, HEK293, calcium dye fluorescence, uHTS; activation, % at 13.2 µM; CRF-binding protein / CRF receptor 2 complex (human); calcium dye fluorescence (FLIPR); percent of saturating CRF peptide response; hit rate 0.46% among 350,000;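 active = activation of at least 50%, plus an integration ratio under a set limit after plate pattern correction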;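 also: plate controls were neutral control wells without compound for no effect and CRF at EC100 for full effect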
# Myeloid diff MLP – induction of myeloid progenitor differentiation, primary screen, cell-based, flow cytometry, MLPCN library; AID 624256, 2012; hit rate 1% among 360,000; ER-HoxA9 myeloid progenitors, lysozyme-GFP differentiation; calls only at 10 µM;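 active = normalized GFP-positive differentiation at or above the plate's own cutoff, the solvent-only control mean plus 3 SD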;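 also: cells exposed to compound for four days before flow analysis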
# cardiac RTF act – cardiac RTF calcium sensitivity activators, primary screen, biochemical, IANBD-TnC fluorescence, EC20 calcium; AID 493008, 2010; hit rate 0.24% among 340,000; activation, % at 7.2 µM; IANBD-labeled TnC RTF fluorescence at EC20 calcium; 0% EC20 calcium, 100% full calcium; Troponin I, cardiac muscle (Homo sapiens) + Troponin T, cardiac muscle (Homo sapiens) + …;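 active = activation above the mean over all tested compounds plus 3 SD, cut at about 30% in these data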;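 also: rise in fluorescence read as greater calcium sensitivity of cardiac thin filaments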
# The depositor's hits bear a star; i = inactive; ? = inconclusive; / = not tested or not shown; + = active, no number. An excerpt weighted towards active compounds, which were near 2.2% of everything screened.
SMILES,CRFBP-R2 block,RTF Ca sens inh,CRFR2-BP ag,Myeloid diff MLP,cardiac RTF act
CN(CCCC(=O)Nc1ccc(Br)cc1F)S(=O)(=O)c1ccccc1,-18,-5,-1,i,-1
Cc1ccc(Cn2c(CCNc3nc(-c4ccc(C)cc4)cs3)nc3cc(C(=O)NCCCO)ccc32)cc1,7,4,-1,i,0
Cc1ccc(C(=O)CSc2nnc(CNc3nc(-c4ccccc4)cs3)n2C)cc1,-14,-4,2,i,-1
Cn1ccnc1SCc1cn2ccccc2n1,72*,-9,7,i,8
CCc1nnc(NC(=O)Cc2ccc(OCc3c(C)noc3C)cc2)s1,-19,-8,2,i,4
N=C1/C(=C/c2cccs2)C(=O)N=C2SN=C(SCc3ccccc3)N12,102*,0,15,i,-3
COCCN1CCC(CO)C1 (stereo not drawn),62*,-6,2,i,1
NNc1nc2c(-c3ccc(Cl)cc3)nnn2c2ccccc12,-10,-7,2,+,3
CCOC(=O)[C@]12CCC=C1N(CCC1=CCCCC1)C(=O)[C@H](CC(=O)N1CCOCC1)C2,/,/,/,i,/
Cc1ccc(S(=O)(=O)NCC(=O)OCC(=O)N(CCC#N)c2ccccc2)cc1,-8,-7,-1,i,7
CC(Oc1cccc(Cl)c1)C(=O)NNC(=O)c1cccnc1 (stereo not drawn),68*,-4,4,i,-2
NCCc1nc(-c2ccccc2)cs1,-5,0,-2,i,-2
CCOC(=O)C1=C(COC(=O)c2ccc3ccccc3c2O)NC(=O)NC1C (stereo not drawn),-27,-34,53*,i,35*
Cn1nnnc1Sc1ncnc2scc(-c3ccccc3Br)c12,-2,-12,-1,+,0
COC(=O)c1cc(C#N)c(NCc2ccccc2)nc1C,54*,-7,6,i,-1
COc1cc(/C=C(/C#N)c2nc3ccccc3c(=O)[nH]2)ccc1O,-42,-7,68*,i,5
CCCNC(=O)C1(C)CCCN(Cc2ccccc2-c2ccccc2)C1 (stereo not drawn),/,/,/,i,/
O=C(CNS(=O)(=O)c1ccccc1F)OCC(=O)c1c[nH]c2ccccc12,11,-2,-1,i,-5
Cc1cc(C)c(OCC(=O)NCC2COc3ccccc3O2)c(C)c1 (stereo not drawn),-3,-6,1,i,-6
C#CCOCCOCCOCCNc1nc(N2CCN(C(=O)C([C@@H](C)CC)n3cc(C(N)Cc4ccc(O)cc4)nn3)CC2)nc(N2CCN(C(=O)[C@H](CCC(=O)O)n3cc(C(N)Cc4ccc(O)cc4)nn3)CC2)n1 (stereo partly drawn),-3,-1,0,i,-7
C=CCOc1ccc(C(c2c(O)nc(SC)[nH]c2=O)c2c(O)nc(SC)[nH]c2=O)cc1,1,-5,0,i,15
N=c1c2ccccc2nnn1-c1cccc(C(F)(F)F)c1,-10,-5,-3,i,7
C#CCOCCOCCOCCNc1nc(N2CCN(C(=O)CCCCCCCCCCNC(=O)[C@H](CCCCN)n3cc(CCO)nn3)CC2)nc(N2CCN(C(=O)CCCCCCCCCCNC(=O)[C@H](CCCCN)n3cc(C[C@@H](C)CC)nn3)CC2)n1,-145,/,146*,/,/
COc1cccc(Cn2nnc(C(=O)Nc3ccc(C)cc3)c2N)c1,4,-2,0,i,-3
C#CCOCCOCCOCCNc1nc(N2CCN(C(=O)C([C@@H](C)O)n3cc([C@@H](N)CCCCN)nn3)CC2)nc(N2CCN(C(=O)[C@H](CCC(=O)O)n3cc([C@@H](N)[C@H](C)CC)nn3)CC2)n1 (stereo partly drawn),-2,-8,4,+,0
SMILES,CRFBP-R2 block,RTF Ca sens inh,CRFR2-BP ag,Myeloid diff MLP,cardiac RTF act
CN1CCc2nc(SCC(=O)Nc3ccc(OC(F)(F)F)cc3)c(C#N)c(-c3cccs3)c2C1,-7,-14,5,+,-2
N#C/C(=C(/O)COC(=O)c1ccccc1O)c1nc2ccccc2s1,45,-20,79*,i,16
C=CCn1c(SCC(=O)NC23CC4CC(CC(C4)C2)C3)nc2cc(C(=O)O)ccc2c1=O,-1,5,-1,i,-3
CCOC(=O)C1=C(Cc2ccc(OC)cc2)C(=O)c2ccccc2C1=O,-92,-34,61*,+,10
O=C(OCC(=O)N1CCCCCC1)c1ccc(F)cc1F,-26,0,10,i,0
CCN(CC)C(=O)Cn1c(C)c(/C=C/c2cc[n+](C)cc2)c2ccccc21,-7,-137,30,+,87*
OC[C@@H]1CN(Cc2cccs2)C[C@H](n2cnc3c(NCc4ccncc4)ncnc32)O1,/,/,/,i,/
COCCNC(=O)c1ccc(-n2c(SCc3ccncc3)nc3ccccc3c2=O)cc1,-3,2,0,i,8
CN1CCC(N(C)C(=O)c2ccc(Cl)c(S(=O)(=O)N3CCOCC3)c2)CC1,8,-11,2,i,1
Cc1ccc(C(=O)CCS(=O)(=O)c2ccc(Cl)cc2)cc1,-8,2,-1,+,-5
CCCc1cc(=O)[nH]c(SCC(=O)Nc2ccc(OC(F)F)cc2)n1,66*,-2,-1,i,-6
CCCc1nnc(NC(=O)CCS(=O)(=O)Cc2ccccc2)s1,7,-9,-2,?,-9
COc1cccc(CNC(=O)CCCn2ncn3c(cc4occc43)c2=O)c1,5,5,1,+,-3
CCCn1nc(C(=O)Nc2nc(-c3ccccn3)cs2)c2ccccc2c1=O,11,-4,0,+,-5
CN1C(N)=NC(=O)/C1=C/c1ccccc1F,-11,-5,0,i,-5
CCOC(=O)c1ccc(NC(=O)c2cccc3c2C(=O)N(CC2CCCO2)C3)cc1 (stereo not drawn),60*,-5,82*,i,-1
COC(=O)C1(C(=O)OC)C[C@H](c2ccc(OC)cc2)N(Cc2ccccc2OC)[C@@H]1c1cccs1,/,/,/,i,/
CCOC(=O)N1CCN(S(=O)(=O)c2ccc(C)c(C)c2C)CC1,94*,-5,-1,i,-5
COc1ccc2c3c(cccc13)C(=O)CC2,-95,i,139*,?,715*
CCN1CCN(Cc2c(O)ccc3c(=O)c(-c4ccccc4OC)coc23)CC1,-6,-2,1,i,3
CSCCC(NC(=O)c1ccccc1Br)C(=O)NNC(=O)c1cc(C)oc1C (stereo not drawn),-3,4,-1,i,0
COc1ccccc1C(=O)NCCC(=O)N1CCCCC1,11,-6,-1,i,3
COc1ccc(-c2[nH]ncc2N=Nc2cc(C)cc(C)c2)cc1,-20,2,-3,+,-1
